From PubChem BioAssay (Tox21)
Calls of active or inactive are those of the source. Entries that show only a call come without a potency. Calls follow the shape of the full dose curve.

What follows are molecules tested against Muscarinic acetylcholine receptor M1 (Homo sapiens) (UniProt P11229) (assay: Cholinergic receptor muscarinic 1 (CHRM1) small molecule agonists, cell-based qHTS assay (AID 1963589; also: nearly all actives have a fitted effect of over 35% in size)). Settings: CHRM1-CHO cells, agonist mode, calcium flux fluorescence; series mostly up to 76.8 µM.
Chain of Muscarinic acetylcholine receptor M1 (Homo sapiens) (P11229 whole entry, looked up): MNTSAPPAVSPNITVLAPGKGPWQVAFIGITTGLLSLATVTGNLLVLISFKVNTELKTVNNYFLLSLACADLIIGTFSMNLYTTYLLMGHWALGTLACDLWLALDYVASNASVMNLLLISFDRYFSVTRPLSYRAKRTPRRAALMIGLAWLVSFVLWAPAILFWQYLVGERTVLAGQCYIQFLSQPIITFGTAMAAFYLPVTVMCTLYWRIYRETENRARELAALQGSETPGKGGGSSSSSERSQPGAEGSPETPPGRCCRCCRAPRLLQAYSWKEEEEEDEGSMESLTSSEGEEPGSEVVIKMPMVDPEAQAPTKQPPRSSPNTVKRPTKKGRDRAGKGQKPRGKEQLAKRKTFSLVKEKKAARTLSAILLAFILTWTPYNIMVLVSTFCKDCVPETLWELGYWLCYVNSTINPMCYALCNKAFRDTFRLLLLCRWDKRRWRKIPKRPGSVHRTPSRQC
Excerpt: National Center for Advancing Translational Sciences [NCATS]
Division of Preclinical Innovation [DPI]
U.S. Environmental Protection Agency [EPA]
National Institutes of Environmental Health Sciences [NIEHS]
National Toxicology Program [NTP]
U.S. Food and Drug Administration [FDA]
The CHRM1 is a muscarinic receptor. This receptor plays a crucial role in learning and memory processes and has long been identified as a promising therapeutic target for the improvement of cognitive decline in Alzheimer's disease (AD). The CHRM1-CHO cell line stably expressing human muscarinic acetylcholine receptor M1 (CHRM1) can be used for screening agonists and antagonists of interactions between CHRM1 and its ligands. The CHRM1-CHO Calcium Flux Assay is a homogeneous fluorescence-based assay for detecting the intracellular calcium level using FDSS kinetic plate reader system.
CHRM1-CHO cells were dispensed at 1000 cells/3uL/well in 1536-well black-clear bottom plates using a Multidrop Dispenser. After the assay plates were incubated at a 37 C/5% CO2 incubator for 18 h, 3 uL of Dye Loading Buffer was transferred to the assay plate by a Flying Reagent Dispenser. The assay plates were incubated at 37 C for 1h. For agonist mode, 23 nL of compounds dissolved in DMSO, positive controls or DMSO only was transferred to the assay plate by a pin tool. […] Each test compound was measured at 15 concentrations in three independent runs.

| SMILES | Potency | activation |
| --- | --- | --- |
| CCN(CC)c1cccc(C)c1 | inactive | – |
| CN1CCN(C2=Nc3cc(F)ccc3Cc3ccccc32)CC1 | inactive | – |
| NS(=O)(=O)c1cc2c(cc1C(F)(F)F)NCNS2(=O)=O | inactive | – |
| CN1Cc2cc(C(=O)N3CCC(C4CCNCC4)CC3)ccc2NC(CC(=O)O)C1=O (stereo not given) | inactive | – |
| C1CCN(CN2CCCCC2)CC1 | inactive | – |
| COc1c(N2C[C@@H]3CCCN[C@@H]3C2)c(F)cc2c(=O)c(C(=O)O)cn(C3CC3)c12 | inactive | – |
| Cc1ccccc1C(=O)O | inactive | – |
| CC(C)(C)N | inactive | – |
| Nc1cc(C(=O)O)ccc1Cl | inactive | – |
| Cc1ccccc1CCO | inactive | – |
| COc1cc(S(=O)(=O)O)c(C)cc1N=Nc1c(O)ccc2cc(S(=O)(=O)O)ccc12 | inactive | – |
| O=C(O)CCCCCCC(=O)O | inactive | – |
| CCN(CC)CCNC(=O)COc1ccc(Cl)cc1 | inactive | – |
| O=C(O)Cc1ccccc1Oc1ccc(Cl)cc1Cl | inactive | – |
| CC(C)=CC(=O)O | inactive | – |
| O=C(O)c1cc(Cl)cc([N+](=O)[O-])c1Cl | inactive | – |
| CC1=CC[C@H](C(C)C)C=C1 | inactive | – |
| C/C=C(\C)C=O | inactive | – |
| Cc1cc(C)c(C=O)c(C)c1 | inactive | – |
| CN(C)CCc1c[nH]c2ccc(CS(=O)(=O)N3CCCC3)cc12 | inactive | – |

| SMILES | Potency | activation |
| --- | --- | --- |
| CCCCN(CCCC)CCCOC(=O)c1ccc(N)cc1 | inactive | – |
| Cc1cc(O)c(C)c(C)c1O | inactive | – |
| CCCCN1C=CN(C)C1 | – | 4.26% [at 15.8 µM] (inactive) |
| CC(C)C(=O)OC/C=C/c1ccccc1 | inactive | – |
| COc1cc(C(C)C)ccc1C | – | -0.0401% [at 15.8 µM] (inactive) |
| CCCCOC(=O)C(C)O (stereo not given) | inactive | – |
| C=CCNc1nc(NCC=C)nc(N2CCN(C(c3ccc(F)cc3)c3ccc(F)cc3)CC2)n1 | inactive | – |
| CC(C)CCCC(C)NCCC(C)C (stereo not given) | inactive | – |
| CCOC(=O)COC(=O)c1ccccc1C(=O)OCC | inactive | – |
| CC1(c2ccccc2)OC(C(=O)O)=CC1=O (stereo not given) | inactive | – |
| CCOC(=O)c1ccccc1O | inactive | – |
| Cc1cc(N)c2cc(NC(=O)Nc3ccc4nc(C)cc(N)c4c3)ccc2n1 | inactive | – |
| CCCCCCCCCCCCCOP(=O)(O)O | inactive | – |
| c1ccc(CN(CC2=NCCN2)c2ccccc2)cc1 | inactive | – |
| C/C=C(\C)C(=O)OCCC(C)CCC=C(C)C (stereo not given) | inactive | – |
| NC(=O)NS(=O)(=O)c1ccc(N)cc1 | inactive | – |
| CNC(=O)c1c(I)c(NC(=O)CCCCC(=O)Nc2c(I)c(C(=O)O)c(I)c(C(=O)NC)c2I)c(I)c(C(=O)O)c1I | inactive | – |
| CC1(C)OC[C@@H](COC(=O)CCc2ccc(OC[C@@H](O)CNCCNC(=O)N3CCOCC3)cc2)O1 | inactive | – |
| CCOC(=O)CS | inactive | – |
| CCC(C(=O)O)c1ccc(N2Cc3ccccc3C2=O)cc1 (stereo not given) | inactive | – |
